Test results taken from PubChem BioAssay AID886 (National Center for Advancing Translational Sciences (NCATS), 2007).
Out of some 73,000 compounds screened, about 2,500 (3.4%) were called active. Another 7% or so got no clear call; they are omitted. The entries come from a sample that favours actives as a whole. Entries that show only a call come without a potency. A number with no mark means an inactive call. Calls come from the whole dose curve; as a rule, active = well fitted inhibition curve with a large enough effect; inconclusive = small, poorly fitted or top-dose-only effect; inactive = no such curve, though single readings can be large or run the other way.

What follows are compounds tested against 3-hydroxyacyl-CoA dehydrogenase type-2 (Homo sapiens) (UniProt Q99714) (assay: qHTS Assay for Inhibitors of HADH2 (Hydroxyacyl-Coenzyme A Dehydrogenase, Type II)). Settings: recombinant HADH2, NADH fluorescence, beta-hydroxybutyryl-CoA; series mostly up to 57.1 µM.
Sequence of 3-hydroxyacyl-CoA dehydrogenase type-2 (Homo sapiens) (Q99714 whole entry, looked up): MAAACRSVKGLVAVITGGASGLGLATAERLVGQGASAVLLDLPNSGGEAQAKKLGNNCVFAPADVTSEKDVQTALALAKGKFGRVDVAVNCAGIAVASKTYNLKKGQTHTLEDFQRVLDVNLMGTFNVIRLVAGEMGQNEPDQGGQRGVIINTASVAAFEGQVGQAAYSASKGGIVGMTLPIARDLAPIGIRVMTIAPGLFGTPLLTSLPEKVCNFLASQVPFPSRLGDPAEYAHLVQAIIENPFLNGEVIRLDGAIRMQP
Sequence of 3-hydroxyacyl-CoA dehydrogenase type-2 (Homo sapiens) (Q99714 whole entry, looked up): as above
Summary of the method: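 Read-out: 360 nm excitation, 450 nm emission, kinetic over 4 min. Conditions: His-tagged human HADH2 20 nM, pH 9.0 Tris with Tween-20, 1 mM NAD+, 90 uM beta-hydroxybutyryl-CoA.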
Note: nearly all actives have a fitted effect of over 60% in size.
Potency is the fitted concentration of half-maximal effect.

| SMILES | Potency | activity change, negative = inhibition |
| --- | --- | --- |
| CC(=O)/C(=N\N=C(N)N)c1ccccc1 | – | 5.03% [at 11.4 µM] |
| O=C(O)COc1c(Cl)cc(Cl)c2cccnc12 | – | 7.63% [at 11.4 µM] |
| CC/C=C/C/C=C/C/C=C/CCCCCCCC(=O)OCC | inactive | – |
| Cc1csc(NC(=O)NC2(C(F)(F)F)Oc3ccccc3O2)n1 | 2 µM (active) | – |
| C[C@@H](C(=O)Nc1ccc2ccccc2c1)[C@@H]1C[C@@]1(C)[C@@H](NC(=O)c1cccnc1)c1ccccc1 | inactive | – |
| COc1ccc2nccc(C(=O)O)c2c1 | – | 10.9% [at 25.6 µM] |
| CC(C)C1N=C2c3ccccc3N=C(SCC(=O)c3ccc(O)c(O)c3)N2C1=O (stereo not drawn) | inactive | – |
| O=C(CSC1=Nc2ccccc2C2=NC(c3ccccc3)C(=O)N12)NCC1CCCO1 (stereo not drawn) | 31.6 µM (active) | – |
| Cc1cc(C)c2c(n1)nn1c(N3CCN(c4cccc(Cl)c4)CC3)cc(C)nc21 | inactive | – |
| C=CC(=O)OCCOCCOCCOCCOC(=O)C=C | inactive | – |
| CC(=NCc1ccco1)C1=C(O)c2ccccc2C1=O | inactive | – |
| O=C(CN1C(=O)CCS(=O)(=O)c2ccccc21)NCc1ccc(F)cc1 | inactive | – |
| C[N+](C)(C)CCCCCNCC12CC3CC(CC(C3)C1)C2 | inactive | – |
| NS(=O)(=O)c1ccc(CCNC(=O)Nc2ccc(Cl)cc2)cc1 | – | 16% [at 11.4 µM] |
| O=C(O)C1=CCCN(CCON=C(c2ccccc2)c2ccccc2)C1 | inactive | – |
| C1CCC2OC2C1 (stereo not drawn) | inactive | – |
| O=S(=O)(O)c1ccc(O)c2ncccc12.O=S(=O)(O)c1ccc(O)c2ncccc12.[Zn] | – | -19.7% [at 11.4 µM] |
| Cc1nc2nc(COc3ccccc3)[nH]n2c(=O)c1Cc1ccccc1 | inactive | – |
| CCOC(=O)NCc1ccc2c(c1)OCO2 | inactive | – |
| COC(=O)[C@@H]1[C@H]2C[C@H]3c4[nH]c5cc(OC)ccc5c4CCN3C[C@@H]2C[C@@H](OC(=O)c2cc(OC)c(OC)c(OC)c2)[C@@H]1OC | inactive | – |
| C=CC(=O)c1ccc2ccccc2c1 | 20 µM (active) | – |

| SMILES | Potency | activity change, negative = inhibition |
| --- | --- | --- |
| CCOc1ccc2[nH]c(=O)c(C(c3nnnn3CCOC)N3CCOCC3)cc2c1 (stereo not drawn) | 25.1 µM (active) | – |
| COc1cccc(Cn2c(=O)c(CCc3ccccc3)nc3cnc(N(C)C)nc32)c1 | inactive | – |
| CCCC[C@H]1C(=O)N(c2ccccc2)N(c2ccc(O)cc2)C1=O | inactive | – |
| CCCCC(=O)Nc1ccc2c(c1)OCCO2 | inactive | – |
| CCCCCCc1ccc(O)cc1O | inactive | – |
| N=C(CC(=O)Nc1ccccn1)c1ccccc1 | – | 6.89% [at 11.4 µM] |
| N#C/C(=C\c1ccc(O)c(O)c1)C(N)=O | 31.6 µM (active) | – |
| COc1ccc(CNC(=O)c2cc3c(=O)n4ccccc4nc3n(CC3CCCO3)c2=N)cc1 (stereo not drawn) | inactive | – |
| CCOc1ccccc1C1C(C(=O)OC)=CN(C)C=C1C(=O)OC | 31.6 µM (active) | – |
| COc1ccc(N2CCN(C(c3cc4ccc(C)cc4[nH]c3=O)c3nnnn3C3CCCC3)CC2)cc1 (stereo not drawn) | inactive | – |
| CCc1c(C)nc2cc(-c3cccs3)[nH]n2c1=O | 39.8 µM (active) | – |
| CO[C@H]1COC(=O)[C@H](Cc2ccccc2)NC(=O)C/C=C\[C@@H](C)[C@H](OC)COC(=O)C/C=C\[C@@H]1C | – | 2.71% [at 11.4 µM] |
| c1ccc2sc(SCCSc3nc4ccccc4s3)nc2c1 | – | 16.5% [at 11.4 µM] |
| Cn1c(=O)c(-c2ccccc2)nc2cnc(N3CCNCC3)nc21 | inactive | – |
| C/C(CCN1CCCCc2nc(C)c(C)cc21)=N\O[C@@H](C)c1cn([C@@H]2COC[C@@H]2O)nn1 | – | -2.51% [at 11.4 µM] |
| O=C1NC(=O)[C@@](Cc2ccccc2)(c2cccnc2)N1 | – | 1.4% [at 11.4 µM] |
| COCCn1nnnc1C(c1cc2ccc(OC)cc2[nH]c1=O)N1CCc2ccccc2C1 (stereo not drawn) | inactive | – |
| CCS(=O)(=O)N(C)[C@@H]1c2cc(C#N)ccc2OC(C)(C)[C@H]1O | inactive | – |
| c1ccc2nc(C3=NCCN3)cnc2c1 | inactive | – |
| CO[C@@H]1/C=C\O[C@]2(C)Oc3c(C)c(O)c4c(O)c(c(CN(C)C)c(O)c4c3C2=O)NC(=O)/C(C)=C\C=C[C@@H](C)[C@@H](O)[C@H](C)[C@@H](O)[C@H](C)[C@H](OC(C)=O)[C@@H]1C | – | -4.82% [at 11.4 µM] |
| COC(=O)C(C)Sc1ccc2nnc(-c3cccc(F)c3)n2n1 (stereo not drawn) | 12.6 µM (active) | – |

| SMILES | Potency | activity change, negative = inhibition |
| --- | --- | --- |
| COC(=O)[C@@]1(Cc2ccc(F)cc2)[C@H]2c3cc(C(=O)N4CCCC4)n(Cc4ccc(OC(F)(F)F)cc4)c3C[C@H]2CN1C(=O)c1ccccc1 | inactive | – |
| CCCCC/C=C/C=C/C=O | inactive | – |
| CCCc1nc2ccccc2c(C(=O)OCc2nnc(-c3cc(OC)c(OC)c(OC)c3)o2)c1CC | inactive | – |
| CCNCCCNCCCNCCCNCC | inactive | – |
| Cc1c(S(=O)(=O)O)ccc(N=Nc2c(O)c(C(=O)O)cc3ccccc23)c1Cl | – | 14% [at 11.4 µM] |
| Oc1c(CN2CCOCC2)ccc(CN2CCOCC2)c1O | 0.316 µM (active) | – |
| C/C(CCN1CCc2nc(-c3ccccc3)c(-c3ccccc3)cc2C1)=N\O[C@@H](C)c1cn([C@@H]2COC[C@@H]2O)nn1 | – | -0.942% [at 11.4 µM] |
| Cn1c(=O)c2c(nc(CN3CCOCC3)n2Cc2ccccc2)n(C)c1=O | inactive | – |
| CN1C(=O)c2ccc(NC(=O)C3CCCCC3)cc2C1=O | inactive | – |
| COc1ccc(C(=O)N2CCC[C@@]3(CCN(C(=O)NC(C)C)C3)C2)cc1 | inactive | – |
| COC(=O)[C@@]1(Cc2ccc(F)cc2)[C@@H]2[C@@H](CC(=O)[C@H]2CC(=O)C(=O)N2CCCC2)CN1C(=O)c1ccccc1 | inactive | – |
| O=C(Cn1c(=O)sc2ccccc21)Nc1nc2c(s1)CCCC2 | inactive | – |
| Cc1nc2c(c(=O)n1Cc1ccco1)c1nc3ccccc3nc1n2Cc1ccccc1 | 25.1 µM (active) | – |
| COC(=O)NC(c1ccccc1)[C@]1(C(C)=O)CCCC1=O (stereo partly drawn) | – | 4.66% [at 11.4 µM] |
| O=C(NCc1ccc2c(c1)OCO2)c1ccc2c(c1)C(=O)N(CC1CCCO1)C2=O (stereo not drawn) | inactive | – |
| COc1c(C)c2c(c(O)c1C/C=C(\C)CCC(=O)O)C(=O)OC2 | inactive | – |
| C#CCCCCCCCCCCCCCCCC(=O)O | inactive | – |
| CCCCCCCCCCCC(=O)O | inactive | – |
| CC(=O)Nc1ccc(-c2cn3cccnc3n2)cc1 | 15.8 µM (active) | – |
| CCOC(=O)CCc1c(C)c2ccc(OCc3nn[nH]n3)c(C)c2oc1=O | 25.1 µM (active) | – |
| CC(C)NC(=O)N1CC[C@@]2(CCCN(C(=O)c3cccc(F)c3)C2)C1 | inactive | – |
